# Test results reported in PubChem BioAssay AID2069 (Sanford-Burnham Center for Chemical Genomics, 2009).
# Hit rate of the full screen: of about 1,200 compounds, about 210 (18%) were called active. Cut-off read from the data, not from the text of the source: active = inhibition above about 30%; inactive = the rest. The list is a sample of the results.
# Assay: HTRF signal interference by compounds, confirmation, artefact control for SUMOylation inhibitor project, biochemical, uHTS (AID 2069)
# Conditions: HTRF interference counterscreen, fluorescence, at 35 µM, hits give high values
row,Compound,inhibition
1,O=C(Cc1ccccc1Cl)NC1(O)C(=O)c2ccccc2C1=O,-30.6% (inactive)
2,O=C(Nc1ccc(-n2nncc2-c2ccco2)cc1)c1cc2ccccc2oc1=O,9.4% (inactive)
3,COCCn1c(N)c(C(=O)NCC2CCCO2)c2nc3ccccc3nc21 (stereo not given),42.4% (active)
4,CCCCCCCC(=O)Nc1ccc(C(=O)N/N=C/c2cccc([N+](=O)[O-])c2)cc1,-8.25% (inactive)
5,CCOC(=O)C1=C(C)N=c2s/c(=C\c3ccc(OCC(=O)O)cc3)c(=O)n2C1c1ccc(OC(C)C)cc1 (stereo not given),12.8% (inactive)
6,COc1cc(/C=N/NC(=O)c2cc(-c3ccco3)nc3ccccc23)cc(OC)c1O,-5.6% (inactive)
7,Cc1nc2ccc(-c3nc4cc(N)ccc4o3)cc2[nH]1,54.3% (active)
8,COc1cc(=O)n(C)c2c(OCC3OC(C)(C)OC3(C)C)cccc12 (stereo not given),2.3% (inactive)
9,O=C(Nc1ccc2nsnc2c1)N1CCCCC1,12.4% (inactive)
10,CC(C)c1ccc(NC(=S)Nc2cccc3ccccc23)cc1,-7.9% (inactive)
11,CC1CCN(CCCn2c(=S)[nH]c3ccc(N4CCOCC4)cc3c2=O)CC1,52.3% (active)
12,COc1ccc(C(=O)Nc2nc3c(s2)Cc2cc(OC)ccc2-3)cc1,5.45% (inactive)
13,S=c1[nH]nc(-c2cc(-c3ccco3)[nH]n2)n1-c1ccccc1Cl,0.75% (inactive)
14,N#CC1=C(N)N2C(=C(C#N)C1c1ccc(Br)cc1)Nc1ccccc12 (stereo not given),7.05% (inactive)
15,O=C(O)/C=C/c1cn(-c2ccccc2)nc1-c1cc2ccccc2o1,41.2% (active)
16,CCOCCCN1CN(Cc2ccco2)CNC1=S,39.1% (active)
17,COc1cc(/C=N/NC(=O)c2ccccc2O)ccc1OCC(=O)Nc1ccccc1,15.4% (inactive)
18,O=C1/C(=C/c2ccco2)Oc2c1ccc(O)c2CN1CCCCC1,37.6% (active)
19,OC(COc1ccccc1)CSc1ncn[nH]1 (stereo not given),14.6% (inactive)
20,Nc1c(C(=O)NCc2ccco2)c2nc3ccccc3nc2n1CCc1ccc(F)cc1,23.6% (inactive)
21,O=C(Nc1ccc2oc(=O)ccc2c1)c1ccc(-c2cccc(Cl)c2)o1,12.1% (inactive)
22,COc1ccc2nc(-c3ccco3)c(-c3ccco3)nc2c1,33.1% (active)
23,O=C(Nc1ccc(N2CCOCC2)c2nonc12)C1CCCC1,-18.9% (inactive)
24,Oc1cccc2c(NC(=S)Nc3ccc(SC(F)F)cc3)cccc12,-6.1% (inactive)

row,Compound,inhibition
1,CCN(CC)C(=O)c1sc2nc(-c3ccncc3)[nH]c(=O)c2c1C,47.2% (active)
2,N#CC1=C(N)Oc2n[nH]c(-c3cccs3)c2C1c1ccoc1 (stereo not given),-10.8% (inactive)
3,Cn1c(C(=O)NCC2CCCO2)cc2c(=O)n3ccccc3nc21 (stereo not given),51% (active)
4,Cn1c(CNc2ccc(O)cc2)nc2ccccc21,-19.7% (inactive)
5,C/C(=N\NC(=O)CNc1cccc2ccccc12)c1ccccc1,18% (inactive)
6,O=C1C=C(N2CCOCC2)c2ccccc2C1=O,51.9% (active)
7,COc1ccc2c(c1)-c1nc(/N=C/c3cccc(OC)c3O)sc1CC2,1.05% (inactive)
8,NNC(=O)c1oc2nc(-c3ccco3)cc(-c3ccco3)c2c1N,9.15% (inactive)
9,COc1ccc(-c2csc(NC(=S)NC(=O)/C=C/c3ccco3)n2)cc1OC,10.6% (inactive)
10,COc1cccc(/C=C2/SC(=S)N(CC(=O)NNC(=O)c3ccccc3O)C2=O)c1,-13% (inactive)
11,Cc1c(C(=O)c2ccc(Cl)cc2[N+](=O)[O-])c2ccccn2c1CCC#N,2.8% (inactive)
12,CN(C)c1cccc2cccc(N(C)C)c12,13.3% (inactive)
13,C=C(C)[C@@H]1CC[C@]2(C(=O)O)CC[C@]3(C)[C@H](CC[C@@H]4[C@@]5(C)CC[C@H](O)C(C)(C)[C@@H]5CC[C@]43C)[C@@H]12,5.35% (inactive)
14,N#C/C(=C\c1ccc(O)c(O)c1)C(=O)Nc1cccc2ncccc12,8.1% (inactive)
15,Oc1ccc2ccccc2c1C=NCc1cn2ccsc2n1,0.1% (inactive)
16,O=c1cc2c(=O)oc3cc(O)c(O)oc3c2c(O)c1O,-3.8% (inactive)
17,COc1ccc(CC2=C(O)c3ccccc3C(=O)C2=O)cc1,-7.05% (inactive)
18,O=C(NCc1ccccc1)Nc1cccn(Cc2ccccc2F)c1=O,-6.7% (inactive)
19,CN(c1ccccc1)c1ccc(/C=C(\CCC(=O)O)c2nc3ccccc3s2)cc1[N+](=O)[O-],7.85% (inactive)
20,CNc1nnc(-c2cc3ccccc3oc2=O)s1,23.1% (inactive)
21,CC(=O)Oc1ccc2cc(-c3nc4ccccc4n3C)c(=O)oc2c1,38.6% (active)
22,O=C(COc1ccc(Cl)cc1)Nc1nnc(-c2ccc3c(c2)CCCC3)o1,-7.05% (inactive)
23,CCOC(=O)C1CC(=O)c2cc(OC)c(OC)cc2C1 (stereo not given),-1.1% (inactive)
24,COc1cc(Br)c(C(=O)c2nccc3cc(OC)c(OC)cc23)cc1OC,3.15% (inactive)

row,Compound,inhibition
1,COc1ccc(CCNC(=O)c2ccc3nc(-c4ccco4)c(-c4ccco4)nc3c2)cc1OC,13.3% (inactive)
2,COc1cc(/C=C2\C(=O)N(CCC#N)N=C2C)c(Br)cc1OC(C)C,-5.4% (inactive)
3,O=C(CSc1nnc(SCc2ccc(Cl)cc2)s1)N/N=C/c1c[nH]c2ccccc12,9.75% (inactive)
4,COc1ccc(/C=C/c2cc(C(=O)O)c3ccccc3n2)cc1,68.2% (active)
5,CC1=NN(c2ccccc2)C(=O)/C1=C\c1cn(CCC#N)nc1-c1ccc(Cl)cc1,-15.8% (inactive)
6,CCOC(=O)CCc1c(C)c(C#N)c2[nH]c3ccccc3n2c1=O,2.5% (inactive)
7,Cc1cccc(NC(=O)/C(C#N)=C/c2cn(CC(=O)NCc3ccco3)c3ccccc23)c1C,13.7% (inactive)
8,Cn1nccc1NC(=O)Nc1cccc(Br)c1,46.4% (active)
9,O=[N+]([O-])c1c(NCCO)cc(N2CCC3(CC2)OCCO3)c2nonc12,-10.3% (inactive)
10,N=c1c2cn[nH]c2nc(SCC(=O)c2ccc(Br)cc2)n1-c1ccc(Br)cc1,0.5% (inactive)
11,Cc1ccc(-c2[nH]ncc2/C=N/n2c(C)nc3ccccc3c2=O)cc1,-0.85% (inactive)
12,Cc1cc(C(=O)N/N=C/c2ccc(-c3ccc(C)c(Cl)c3)o2)n[nH]1,4.9% (inactive)
13,CN(C)/C=N/c1nc2nccc(-c3ccc(F)cc3)n2n1,37.5% (active)
14,COc1ccc(/C=C2/C(=O)N(c3ccccc3)N=C2C)cc1OC,-0.35% (inactive)
15,Nc1ccc(-c2nc3ccc(N)cc3[nH]2)cc1,66.3% (active)
16,COc1cccc(NS(=O)(=O)c2ccc3c(c2)C2C=CCC2C(c2ccc(C(=O)O)cc2)N3)c1 (stereo not given),8.05% (inactive)
17,[O-]/C(=C(\C(=S)Nc1cccc2ccccc12)[n+]1cccc(CO)c1)c1ccc(Cl)s1,-14.8% (inactive)
18,Cc1cc(C)cc(Oc2coc3c(CN(C)C)c(O)ccc3c2=O)c1,48.2% (active)
19,COc1ccc(-c2ccc(C(c3c(C)[nH][nH]c3=O)c3c(C)[nH][nH]c3=O)o2)c([N+](=O)[O-])c1,1.45% (inactive)
20,N#Cc1c(N2CCCCC2)nc(N)c2c(N)nc(SCC(=O)O)cc12,14.9% (inactive)
21,CC1=NOC(=O)/C1=C\c1ccc(-c2cc(Cl)ccc2Cl)o1,11% (inactive)
22,CCOC(=O)N1CCN(C2=C(NS(=O)(=O)c3ccc(NC(C)=O)cc3)C(=O)c3ccccc3C2=O)CC1,-27.3% (inactive)
23,Oc1cccc(C=Nc2cccc3ccccc23)c1O,8.55% (inactive)
24,COc1ccc(/C=C/c2nnc(NC(=O)CSc3ccc(C)cc3)s2)cc1,9.65% (inactive)

row,Compound,inhibition
1,Nc1ccc2nn(-c3ccccc3)nc2c1,66% (active)
2,Cc1ccc(C(=O)Nc2sc3c(c2C(=O)NCc2ccco2)CCCC3)cc1,29.9% (inactive)
3,O=C(NCc1ccco1)Nc1ccc2snnc2c1,38.8% (active)
4,CC(C)(C)c1cnnn1-c1cccc([N+](=O)[O-])c1,6.3% (inactive)
5,CC(NC(=O)OC(C)(C)C)C(=O)Oc1ccc2ccc(=O)oc2c1 (stereo not given),25.8% (inactive)
6,CC1CCN(C2=C(NS(=O)(=O)c3ccc(Br)cc3)C(=O)c3ccccc3C2=O)CC1,7.4% (inactive)
7,CCCCCCCn1c(NC(=O)CC)nc2ccccc21,4.3% (inactive)
8,Cc1ccccc1-c1nc2cc(N)ccc2o1,46.2% (active)
9,COc1ccc(-n2c3nc4ccccc4nc3c3c(=N)oc(C)nc32)cc1,-1.2% (inactive)
10,O=C(Cc1cccc2ccccc12)NN1C(=O)/C(=C\c2cccnc2)SC1=S,-7.8% (inactive)
11,O=C(N/N=C/c1ccccc1)c1ccc(CN2C(=O)c3cccc4cccc2c34)cc1,38.8% (active)
12,CCCNC(=O)c1ccc2c(=O)c(O)c(-c3ccsc3)[nH]c2c1,46.5% (active)
13,COc1ccc2nc(NC(=O)CCc3ccc(OC)c(OC)c3)sc2c1,10.8% (inactive)
14,Cc1cccc2c(N=Nc3ccc(S(=O)(=O)Nc4cccc(Cl)c4)cc3[N+](=O)[O-])c(O)[nH]c12,-2.75% (inactive)
15,CN(C)c1cc(N/N=C/c2ccc(Cl)cc2)nc(N(C)C)n1,7% (inactive)
16,CSc1ccc(-c2cc(=O)c3ccccc3o2)cc1,60.2% (active)
17,Nc1c(N2CCCC2)cc(Cl)c2nonc12,22.4% (inactive)
18,Cc1ccccc1Nc1cc2ccccc2c(=O)[nH]1,25.8% (inactive)
19,N#Cc1cnn2c(-c3ccccc3)ccnc12,36.5% (active)
20,O=C1NC(=O)c2cc(NC(=O)C3CCCCC3)ccc21,25.4% (inactive)
21,NNc1nc2c(Cl)ccc(Cl)c2s1,-0.55% (inactive)
22,CCN1C(=O)c2cccc3c(N)ccc1c23,-24.4% (inactive)
23,O=S(=O)(Nc1cc2nc3ccccc3nc2n1Cc1ccccc1)c1ccc(Cl)cc1,24.5% (inactive)
